The entries come from a sample that favours hits as a whole.
Methyltransferases: Primary Screen for Target Class Profiling of Small Molecule Inhibitors of Methyltransferases | purified enzyme, MTase-Glo SAH luminescence; stronger effect = lower value | calls only at 40 µM | actives 3.9% (n = 25,000) | AID 1745853, 2022; call rule not given here
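Each enzyme was reacted with SAM and its substrate, with compounds tested once at 40 uM; SAH formed was read by MTase-Glo luminescence.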
Calls only; n = inactive; + = active, no number; ! = repeats disagree.

SMILES	Methyltransferases
CNc1cc2c(Nc3cccc(Br)c3)ncnc2cn1	+
COCCOc1ccnc(-c2noc([C@@H]3CCCN3Cc3ccncc3)n2)c1	n
CCCC1c2cccn2CCN1C(=O)Nc1ccccc1C(F)(F)F (stereo not drawn)	+
Cc1cc(Cl)ccc1NC1CN(C(=O)OC(C)(C)C)C1	n
Cc1cc(N)c2ccccc2[n+]1CCCCCCCCCC[n+]1c(C)cc(N)c2ccccc21	+
COC(=O)c1cc2n(n1)CC(C)(C(=O)NC1CCCCC1)N(c1cc(Cl)ccc1C)C2=O (stereo not drawn)	n
CC1CCCC(NC(=O)C2(C)Cn3c(ccc3-c3ccco3)C(=O)N2Cc2ccco2)C1C (stereo not drawn)	n
CC1CCC(NC(=O)C2c3cccn3CC(=O)N2CCC2=CCCCC2)CC1 (stereo not drawn)	n
CC(C)NC(=O)c1ccc2c(=O)n(C(C)C)c3nn(Cc4ccc(Cl)cc4)c(=O)n3c2c1	n
Cn1cc(-c2cnc3ccc4ccc(CS(=O)(=O)NCc5ccccn5)cc4c(=O)c3c2)cn1	+
Cn1nnnc1SCCNCc1ccc2c(c1)n(C)c(=O)n2C	n
CCCN1C(=O)c2c(C(=O)NCc3ccccc3OCC)ncn2CC1(C)C(=O)NCc1ccc(OC)cc1 (stereo not drawn)	n
COc1ccc(C(=O)CSc2nnc3n(C)c(=O)c4ccc(C(=O)NC5CCCCC5)cc4n23)cc1	n
CC(C)CCn1c(=O)c2ccccc2n2c(=O)n(CC(=O)NCc3ccc(Cl)cc3)nc12	n
COC(=O)c1ccc([C@H]2Nc3ccc(S(=O)(=O)Nc4ccc(C)c(C)c4)cc3[C@H]3C=CC[C@H]32)cc1	n
COC(=O)c1ncn2c1C(=O)N(Cc1ccccc1F)C(C)(C(=O)NC1CCCCCC1)C2 (stereo not drawn)	n
Cc1ccc(C)c(N2C(=O)CSc3c(c4ccccc4n3C)C2C(=O)NCc2ccc(F)cc2)c1 (stereo not drawn)	n
Cc1ccc(CNC(=O)CSc2nnc3n(C)c(=O)c4ccc(C(=O)NC5CCCC5)cc4n23)cc1	n
CC(=O)Nc1c2n(c3ccc(F)cc13)CC(C)(C(=O)NC1CCCC1)N(CC1CCCO1)C2=O (stereo not drawn)	n
CCC(C)NC(=O)c1ccc2c(=O)n(CC(C)C)c3nn(Cc4cccc(Cl)c4)c(=O)n3c2c1 (stereo not drawn)	n
O=C(NC1CCN(CC(F)(F)F)CC1)c1ccc(-c2cccc(F)c2)nc1	n
COc1cccc(CN2C(=O)c3cc4ccccc4n3CC2(C)C(=O)NCCCOC(C)C)c1 (stereo not drawn)	n
Fc1ccc(N2CCCCC2)c(NC(=S)c2ccncc2)c1	+
CC(C)Cc1ccc(S(=O)(=O)NCCn2c(CCc3ccccc3)nc3ccccc32)cc1	n
CN1C(=O)c2cc(C(=O)NC3CCCCCC3)nn2CC1(C)C(=O)NCc1ccc(F)cc1 (stereo not drawn)	n
SMILES	Methyltransferases
CCC(C)NC(=O)c1ccc2c(=O)n(CC(C)C)c3n[nH]c(=O)n3c2c1 (stereo not drawn)	n
CC(C)CNC(=O)c1ccc2c(=O)n(Cc3ccccc3)c3nn(Cc4cccc(F)c4)c(=O)n3c2c1	n
O=C1NC(=O)/C(=C/c2ccc3nccnc3c2)S1	n
O=C(CCc1nnc2n(CCc3ccccc3)c(=O)c3ccccc3n12)N1CCC(Cc2ccccc2)CC1	n
CS(=O)(=O)NC1CCN(c2cc(C3CC(N)C3)nc(N)n2)CC1 (stereo not drawn)	n
CCC(C)NC(=O)c1ccc2c(=O)n(C(C)C)c3nn(CC(=O)Nc4ccccc4Cl)c(=O)n3c2c1 (stereo not drawn)	n
CC(=O)N1CCC(C(=O)N2CCCC(c3nc4ncccc4[nH]3)C2)CC1 (stereo not drawn)	n
CCOC(=O)Cc1ccc(NC(=O)N2CCn3c(C)ccc3C2C(C)C)cc1 (stereo not drawn)	n
COc1ccc2cc3n(c2c1)CC(C)(C(=O)NC1CCCCCC1)N(CCCN1CC(C)CC(C)C1)C3=O (stereo not drawn)	n
O=[N+]([O-])c1ccc(-[n+]2nc(-c3ccccc3)nn2-c2ccc(I)cc2)cc1	+
CC(C)CCC1(O)C(=O)C(C)(C)C(O[C@@H]2O[C@H](CO)[C@@H](O)[C@H](O)[C@H]2O)C(C)(C)C1O (stereo partly drawn)	+
CC(=O)Nc1c2n(c3ccccc13)CC(C)(C(=O)NC1CCCC1)N(Cc1ccccc1F)C2=O (stereo not drawn)	n
O=C(CCc1nnc2n(Cc3ccc(Cl)cc3)c(=O)c3ccccc3n12)NCC1CCCO1 (stereo not drawn)	n
CC(C)C1c2cccn2CCN1C(=O)Nc1ccccc1 (stereo not drawn)	n
CCCn1c(=O)c2ccc(C(=O)NC(C)CC)cc2n2c(SCC(=O)Nc3ccccc3C)nnc12 (stereo not drawn)	n
O=C(c1cc(F)ccc1F)N1CCCCC1c1nc(-c2cnccn2)n[nH]1 (stereo not drawn)	n
Cc1cc(N2C(=O)Cn3cccc3C2C(=O)NC2CCCC2)ccc1Br (stereo not drawn)	n
CCc1c(-c2ccccc2)c(-c2ccccc2)nn1-c1ccccc1-c1cccc(OCC(=O)O)c1	+
COc1ccc2c(c1)C(COCc1ccc(C(=O)O)cc1)=CC(C)(C)CO2	n
CCOc1ccc(NC(=O)c2ncn3c2C(=O)N(C2CC2)C(C)(C(=O)NCc2ccccc2OC)C3)cc1 (stereo not drawn)	n
COc1ncccc1-c1nc(-c2c(C)noc2C)cc2cc(CN(C)C)oc12	n
CCN(C(=O)Cn1c(=O)oc2cc(S(=O)(=O)N3CC(C)CC(C)C3)ccc21)c1ccccc1 (stereo not drawn)	n
COc1cc(N2CCC(N)CC2)ccc1Nc1ncc(Cl)c(-c2c[nH]c3ccccc23)n1	+
CN1C(=O)c2cc(C(=O)NCc3cccc(Cl)c3)nn2CC1(C)C(=O)NCc1ccccc1 (stereo not drawn)	n
CCc1ccc(C2c3cccn3-c3sc4c(c3CN2C(=O)Nc2ccc(OC)cc2OC)CCCC4)cc1 (stereo not drawn)	n
SMILES	Methyltransferases
C=CC(=O)Nc1cccc(Oc2nc(Nc3ccc(N4CCN(C)CC4)cc3)ncc2Cl)c1	+
Cc1cccc(N2CCN(C(=O)CCCc3nnc4n5nc(C)nc5c5ccccc5n34)CC2C)c1 (stereo not drawn)	n
O=c1c2ccccc2n2c(SCc3ccccc3F)nnc2n1CCc1ccccc1	n
C=C1C(=O)O[C@@H]2C[C@H](C)[C@@]3(O)C=C(C(C)=O)[C@]4(CC3C[C@H]12)C(=O)O[C@H]1C[C@@H](C)C(CCC(C)=O)=CC[C@H]14 (stereo partly drawn)	n
COc1ccc(CNC(=O)CCn2ccc3cc(S(=O)(=O)N4CCCCC4)ccc32)cc1	n
O=C(c1ccco1)N1CCCCC1c1nc(C2CC2)n[nH]1 (stereo not drawn)	n
Cc1cccc(CNC(=O)C(C)n2ccc3cc(S(=O)(=O)N4CCCC4)ccc32)c1 (stereo not drawn)	n
CC1CCC(NC(=O)C2(C)Cn3c(cc4occc43)C(=O)N2Cc2ccccc2F)CC1 (stereo not drawn)	n
COc1ccc(N2C(=O)c3cc4ccccc4n3CC2(C)C(=O)NCCC(C)C)c(OC)c1 (stereo not drawn)	n
O=C(NCCCNc1nc(Nc2cccc(CN3CCOCC3)c2)ncc1C1CC1)C1CCC1	+
CCOCCCN1C(=O)c2cc3sccc3n2CC1(C)C(=O)NC1CCCCCCC1 (stereo not drawn)	n
CC1CCCC(NC(=O)C2(C)Cn3c(cc4occc43)C(=O)N2Cc2ccccc2F)C1C (stereo not drawn)	n
CC(C)CCNC(=O)C1(C)Cn2nc(C(=O)NCc3ccccc3F)cc2C(=O)N1C (stereo not drawn)	n
Cc1nc(Nc2ncc(C(=O)Nc3c(C)cccc3Cl)s2)cc(N2CCN(CCO)CC2)n1	+
